Results on 84 compounds are retold here after PubChem BioAssay AID602346 (Broad Institute, 2012).

Among all 340,000 compounds or so, about 1,200 (0.35%) were called active. No stated cut-off is given here; in the data, active means inhibition above about 50% (passing the limit was not always enough); inconclusive means no clear call, values can overlap the other calls; inactive means below about 31%. The entries come from a sample that favours actives as a whole.

Broadly, the inhibition is the relative decrease from the control value, in per cent.

A short description of the test: HIV Vif self-association inhibitors, primary screen, imaging, HEK293T, single point (AID 602346). To be noted: HEK293T cells, Vif self-association by quenched fluorescence, 24 h, at 7.49 µM, hits give high values.
Consider `Nc1ncnc2c1ncn2[C@@H]1O[C@H](C(=O)NCC(F)(F)F)[C@@H](O)[C@H]1O`, for which the inhibition is 96.8% (active).

On to `COCOCCn1cc(CN2CCS(=O)(=O)N(Cc3ccc(-c4ccc(OC)cc4)cc3)C(CC(C)C)C2=O)nn1` (centres undefined), for which the inhibition was 1.43% (inactive).

For `CC(=NNC(=O)c1ccc2nc[nH]c2c1)c1ccc(Br)cc1`, the inhibition is 63.5% (active).

Consider `COc1ccc(C(CNC(=O)COc2ccc([N+](=O)[O-])cc2)N2CCCCC2)cc1` (centres undefined), for which the inhibition was 3.74% (inactive).

For `COc1ccccc1CNC(=O)c1cc(-c2cc(Cl)ccc2C)n[nH]1`, the inhibition is 20.2% (inactive).

Regarding `Cc1ccc(O)c(CNc2nc3ccccc3[nH]2)c1`, the inhibition was -2.01% (inactive).

For the compound `O=C(NCc1cccc(Cl)c1)C1CCN(c2nnc(N3CCCC3=O)s2)CC1`, the inhibition is 3.92% (inactive).

Consider `CC(C)CC1C(=O)N(Cc2cn(Cc3ccco3)nn2)CCS(=O)(=O)N1Cc1ccc(-c2ccc(Cl)c(Cl)c2)cc1` (centres undefined), for which the inhibition is 0.356% (inactive).

For the compound `COc1ccc(/C(C)=N/NC(=O)c2ccc3nc[nH]c3c2)cc1`, the inhibition is 1.81% (inactive).

In the case of `COc1ccc(-c2ccc(CN3C(CC(C)C)C(=O)N(Cc4cn(CC5CCCCC5)nn4)CCS3(=O)=O)cc2)cn1` (centres undefined), the inhibition was -4.05% (inactive).

Consider `CC1(C)CC(=O)C=C(NCCCNC2CCCCC2)C1`, for which the inhibition was -5.64% (inactive).

For the compound `COc1ccc(-c2ccc(C(=O)NC(C)C)c3occc23)c(C)c1`, the inhibition was -26.1% (inactive).

As to `CC(OC(=O)c1ccc(Cl)cc1O)C(=O)NCCC1=CCCCC1` (centres undefined), the inhibition was 11.7% (inactive).

`COc1ccc(-c2cc(C(F)(F)F)nc(S(C)(=O)=O)n2)cc1OC`: the inhibition was 90.1% (active).

As for `CC(C)Nc1nc(NCCOc2ccccc2Cl)c2sccc2n1`, the inhibition is -13.3% (inactive).

On to `Cc1ccc(C(=O)Nc2nc3ccc(Cl)cc3s2)o1`, for which the inhibition is -31.1% (inactive).

Consider `COc1ccc(C(CNC(=O)COc2ccccc2OC)N2CCCCC2)cc1` (centres undefined), for which the inhibition was -2.23% (inactive).

For the compound `CC(C)c1cc(N=O)cc(C(C)C)c1O`, the inhibition was 3.46% (inactive).

On to `OC(c1cc(Cl)cc(Cl)c1)c1ncc(-c2ccccc2C(F)(F)F)[nH]1` (centres undefined), for which the inhibition is 7.62% (inactive).

On to `Cc1cc(=O)oc2c3c(cc(OCC(=O)NCC(O)c4ccccc4)c12)OC(C)(C)CC3` (centres undefined), for which the inhibition was -17% (inactive).

As for `COC(=O)NNC1=CC(=O)CC(C)(C)C1`, the inhibition was 7.17% (inactive).

For `CN(c1ccccc1)S(=O)(=O)c1cc(C(=O)Nc2nc3ccccc3[nH]2)ccc1Cl`, the inhibition was -13.9% (inactive).

Regarding `C=C(C)C(=O)O[C@H]1C/C(C)=C\C(=O)/C=C(\C)[C@H](O)[C@@H]2OC(=O)C(=C)[C@@H]21`, the inhibition is 136% (active).

For the compound `COc1ccc(C(=O)NCc2nnc(SCC(=O)Nc3cccc(OC)c3)o2)cc1`, the inhibition is 19% (inactive).

Consider `CC(=O)Nc1cccc(-c2cc(NC(C)=O)c3ncc(-c4ccccc4)n3c2)c1`, for which the inhibition is 18.3% (inactive).

Take `COc1ccccc1C1C2=C(COC2=O)Nc2cc3c(cc21)OCO3` (centres undefined): the inhibition is 89.1% (active).

As for `CCc1ccc(OCC(=O)NCC(c2ccc(Cl)cc2)N2CCCCC2)cc1` (centres undefined), the inhibition was 58.2% (active).

As to `O=C(Nc1ccc2oc(-c3ccc4ccccc4c3)nc2c1)c1cccs1`, the inhibition is 52.2% (active).

With `O[C@H]1C[C@H](c2ccc(Cl)cc2)N(Cc2cccs2)C[C@@H]1n1cc(C2CC2)nn1`, the inhibition is -12.7% (inactive).

Consider `COc1cccc(OCCOc2cccc(/C=N/n3cnnc3)c2)c1`, for which the inhibition was 11.7% (inactive).

As to `Cc1cccc(C)c1Cn1c(C)c(C(=O)NCc2cccc(Cl)c2)sc1=O`, the inhibition is -0.663% (inactive).

With `COc1ccc(-c2nn(-c3ccccc3)cc2/C=C\C(=O)N2CCOCC2)cc1[N+](=O)[O-]`, the inhibition is 1.35% (inactive).

As to `CC(C)c1cccc(-c2csc(C(O)c3ccccc3)n2)c1` (centres undefined), the inhibition is -7.2% (inactive).

As for `CC1(C(=O)NCc2ccc(F)c(F)c2)Cc2c(-c3ccc4c(c3)OCO4)ccnc2O1` (centres undefined), the inhibition is -5.82% (inactive).

As to `CCc1nc2ccc(C(=O)Nc3cc(-c4ccccc4)ccc3OC)cn2c1N(CC)CC(=O)N(C)C`, the inhibition is -11.6% (inactive).

Regarding `CC(Oc1cccc(NC(=O)c2cccs2)c1)C(=O)c1ccccc1` (centres undefined), the inhibition was 12.5% (inactive).

On to `NC(c1csc(NC(=O)Nc2cccc(C(F)(F)F)c2)n1)C1CCCCC1` (centres undefined), for which the inhibition was -1.56% (inactive).

As to `CN(C)c1cccc(NC(=O)c2ccc(-c3ccc(F)c(F)c3)c3ccoc23)c1`, the inhibition was 3.47% (inactive).

On to `COc1ccc(-c2nc3cnccn3c2NC(C)(C)CC(C)(C)C)cc1O`, for which the inhibition is -5.81% (inactive).

As to `COc1ccc(C(C)(O)c2nc(-c3cc(F)cc(F)c3)cs2)cc1` (centres undefined), the inhibition is -4.33% (inactive).

With `COC(=O)c1ccc(COc2ccc(/C=N/NC(=O)C(=O)Nc3ccc(OC)cc3)cc2OC)o1`, the inhibition is 4.89% (inactive).

`Cc1ccc(CCC(=O)Nc2ncc(Cc3cc(Cl)ccc3Cl)s2)o1`: the inhibition is 144% (active).

`FC(F)(F)c1nnc2c3ccccc3c(Cl)nn12`: the inhibition is 78.3% (active).

Turning to `COc1ccc(C(C#N)=C2C=CC(=NO)c3ccccc32)cc1`, the inhibition was 24.3% (inactive).

`O=CNc1cc(-c2ccc(C(=O)N3CCOCC3)cc2)cn2c(-c3ccc(F)cc3)cnc12`: the inhibition was 6.34% (inactive).

Take `CSCCC(c1nnnn1Cc1ccccc1)N1CCN(C/C=C/c2ccccc2)CC1` (centres undefined): the inhibition was -1.75% (inactive).

In the case of `O=C(COc1ccccc1Cl)Nc1ccc(C(=O)c2ccc(C(=O)O)cc2)cc1`, the inhibition is 21.3% (inactive).

Take `CN(Cc1ccc(C(F)(F)F)cc1)C(=O)[C@H]1O[C@@H](n2cnc3c(N)ncnc32)[C@H](O)[C@@H]1O`: the inhibition was -5.61% (inactive).

For `COc1ccc(-c2nn(-c3ccccc3)cc2C(=O)Nc2nccs2)cc1OC`, the inhibition is 52.9% (active).

Regarding `CCC(CO)Oc1cc(NC(=O)c2cccc3ccccc23)c2ncn(C(C)C)c2c1` (centres undefined), the inhibition is 1.25% (inactive).

As to `N#C/C(=C1\CCCN1)c1nc(-c2ccccc2)cs1`, the inhibition is 61.4% (active).

With `O=C(COC(=O)c1ccccc1)Nc1cccc(S(=O)(=O)N2CCOCC2)c1`, the inhibition was 6.23% (inactive).

On to `C[C@@H]1CN([C@@H](C)CO)S(=O)(=O)c2ccc(C#Cc3cccc(F)c3)cc2O[C@H]1CN(C)S(=O)(=O)c1cn(C)cn1`, for which the inhibition is -26.5% (inactive).

As to `COc1cccc(CNc2nc3cc(-c4csc5ccccc45)sc3c(=O)n2C)c1`, the inhibition is -4.94% (inactive).

Turning to `CC(C)(C)CC(=O)Nc1nc(C(N)Cc2ccc(C(F)(F)F)cc2)cs1` (centres undefined), the inhibition is -2.15% (inactive).

`Cc1ccc(C)c(S(=O)(=O)Nc2cccc(-n3cnnn3)c2)c1`: the inhibition is 69.3% (active).

As to `COc1ccccc1N1CCN(Cc2cc(OC)c3c(c2)OCO3)CC1`, the inhibition is -1.02% (inactive).

Turning to `NC(c1csc(NC(=O)Nc2ccccc2Oc2ccccc2)n1)c1ccccc1Cl` (centres undefined), the inhibition is -9.54% (inactive).

In the case of `CCOC(=O)c1ccc(N/C(=N/S(=O)(=O)c2ccccc2)c2ccccc2)cc1`, the inhibition was -4.64% (inactive).

In the case of `O=C1OCC2=C1C(c1ccc(Cl)cc1)c1cc3c(cc1O2)OCO3` (centres undefined), the inhibition was -11.3% (inactive).

For the compound `CN(C)C(=O)CCc1ccc2c3c([nH]c2c1)[C@]1(C)[C@@H](C(=O)N2CCCCC2)C[C@H](CC(=O)NCCC2=CCCCC2)C(=O)N1CC3`, the inhibition is 71.8% (active).

For `CC(=O)Nc1ccc(NC(=O)COc2ccccc2C(=O)Nc2cccc(Cl)c2Cl)cc1`, the inhibition is 146% (active).

As for `C[C@H]1CN([C@@H](C)CO)C(=O)c2cc(C3=CCCCC3)cnc2O[C@@H]1CN(C)C(=O)Cc1ccccc1`, the inhibition is -21% (inactive).

Regarding `CC12CCC(=O)C=C1CCC1C2C(O)CC2(C)C1CCC2(O)C(O)CO` (centres undefined), the inhibition was 24% (inactive).

For the compound `CCN(CC)CCn1c2ccc(Cl)cc2c2nc(C)sc21`, the inhibition is 16.1% (inactive).

In the case of `O=C(NCc1cccnc1)c1cc(C2CCCCN2C(=O)CCc2ccccc2)on1` (centres undefined), the inhibition is -0.0335% (inactive).

`CCc1nc2c(OCCC3CCCCC3)cccn2c1N(C)C(=O)c1ccco1`: the inhibition is 3.23% (inactive).

Consider `CC1(C(=O)Nc2cccc3cccnc23)CCN1C(=O)CCC1CCCC1` (centres undefined), for which the inhibition is -1.65% (inactive).

As for `N#CC(=C1CCCC1)c1nc(-c2ccc(Cl)cc2)cs1`, the inhibition is 3% (inactive).

In the case of `O=C(NCc1cccnc1)Nc1cccc(NC(=O)NCc2cccnc2)c1F`, the inhibition is 56% (active).

As to `CC[C@@H]1Cc2cc(O)ccc2C2=C1c1ccc(O)cc1C[C@H]2CC`, the inhibition was 85.1% (active).

In the case of `CC(C)n1cnc2c(NCc3ccccc3)cc(OCC3CCN(C)CC3)cc21`, the inhibition was 78.2% (active).

On to `C#CCN(C[C@@H]1[C@@H](OC(=O)NC2CC2)[C@@H](OC(=O)NC2CC2)Cn2c(=O)ccc(=O)n21)S(=O)(=O)c1ccc(C)cc1`, for which the inhibition was -0.284% (inactive).

`CN(C)C(=O)c1cccc(-c2cnc3sc(NCc4ccc5c(c4)OCO5)nn23)c1`: the inhibition is -12% (inactive).

For `CC(=O)Oc1ccc(Cn2c(C)c(C(=O)NCc3ccc(C#N)cc3)sc2=O)cc1`, the inhibition is 1.95% (inactive).

Turning to `COc1cccc(-c2cnc3c(NC(C)=O)cc(-c4cccc(NC(C)=O)c4)cn23)c1`, the inhibition is -4.77% (inactive).

In the case of `CCC(=O)Nc1ccc(S(=O)(=O)Nc2c(NC)c3ccccc3oc2=O)cc1`, the inhibition was -6.99% (inactive).

Take `CCOC(=O)C(=Cc1ccccc1)C(=O)c1ccccc1`: the inhibition is -5.2% (inactive).

Consider `CC(=O)Nc1ccc(CNc2nc(NCCN(C)C)nc3cc(-c4ccccc4)sc23)cc1`, for which the inhibition was -16% (inactive).

Turning to `CN(C(=O)CN1CCN(c2cc(-c3ccc(OCc4ccccc4)cc3)ncn2)CC1)c1ccccc1`, the inhibition is -17.3% (inactive).

With `CCOCCC(=O)Nc1ccc2c(c1)c(=O)n(C)n2-c1ccc2ccccc2c1`, the inhibition is 34.9% (inactive).

Regarding `CCOC(=O)c1ccccc1NC(=O)COC(=O)C(Cc1c[nH]c2ccccc12)NC(C)=O` (centres undefined), the inhibition is 1.23% (inactive).

On to `CCOc1ccc(CCN2C(=S)N([C@@H](CC(C)C)CN3CCC[C@@H]3CN3C(=S)NC[C@@H]3Cc3ccc(O)cc3)C[C@@H]2Cc2ccc(O)cc2)cc1`, for which the inhibition was 1.22% (inactive).

Take `Cc1ccc(S(=O)(=O)N2C[C@H]3n4c(=O)ccc(=O)n4C[C@H](OC(=O)NC4CCCC4)[C@@]3(O)C2)cc1`: the inhibition was -13.2% (inactive).
